Data published in PubChem BioAssay AID2035 (National Center for Advancing Translational Sciences (NCATS), 2009).
The other results are listed elsewhere or left out. Unmarked numbers belong to inactive results. Calls of active or inactive are those of the source. Calls come from the whole dose curve; as a rule, active = well fitted inhibition curve with a large enough effect; inconclusive = small, poorly fitted or top-dose-only effect; inactive = flat fitted curve, though single readings scatter.

Assay: Confirmatory Assay for Inhibitors of Human Galactokinase (GALK): Phenol-HRP redox assay counterscreen
Conditions: Phenol red-HRP H2O2 redox cycling, absorbance 600 nm; series mostly up to 115 µM; activity change, negative = H2O2 signal: at the top concentration
Text: NIH Molecular Libraries Probe Production Centers Network [MLPCN] NIH Chemical Genomics Center [NCGC] MLPCN Grant: R03 MH085689-01 Assay Submitter (PI): Kent Lai (University of Utah School of Medicine, 50 N Mario Capecchi Drive, Salt Lake City, UT 84132) NCGC Assay Overview: One mM dithiothreitol (DTT) was used as a reducing agent to maintain the galactokinase (GALK) enzyme in its active form in the GALK qHTS screen (AID: 1868). However, it has been shown that in the presence of DTT a number of compounds also undergo redox recyling, generating a significant amount of H2O2 that can oxidize crucial cysteine residues in the enzyme, leading to and a false-positive result. To evaluate and flag redox recycling compounds for compounds re-acquired from the qHTS screen, an endpoint colorimetric assay developed by Johnston et al. was adopted and optimized for a 1536-well plate format. In brief, the assay detects the presence of H2O2 by following the change in absorbance at 600 nm due to oxidation of phenol red (Sigma, cat# 114537) catalyzed by horseradish peroxidase (HRP; Invitrogen). A stop reagent, 1N NaOH was added prior to reading the absorbance. DMSO and different concentrations of hydrogen peroxide (Sigma, cat# 216763) in the GALK buffer were used as negative and positive controls respectively.
NCGC Assay Protocol Summary: Two uL/well of GALK buffer (20mM HEPES pH8.0, 5 mM MgCl2, 60 mM NaCl, 1 mM DTT, 0.01% BSA final concentration) was dispensed into a 1536-well assay plates (Greiner, black clear bottom plates) with Aurora Discovery BioRAPTR Flying Reagent Dispenser (FRD; Beckton-Dickenson). Compound and control solutions (23 nL each) were transferred to the assay plate in their respective wells using Kalypsys pin tool equipped with a 1536-pin tool head and incubated at room temperature for 30 min. Presence of H2O2 produced by redox cycling compounds was detected by adding 2 uL/well phenol red - HRP detection reagent ([…] phenol red in 1x Hanks Balanced Salt Solution, 25 U/mL HRP final concentrations). After 15 min of room temperature incubation, the reaction was stopped by adding 2 uL/well 1N NaOH and incubated for an additional 1 hr at room temperature. The absorbance at 600 nm was measured using the ViewLux plate reader (Perkin Elmer, Waltham, MA) with 6000 light energy, 2 sec exposure, and 2x binning instrument settings.

Structure (SMILES) | Potency | activity change, negative = H2O2 signal [%]
N#Cc1c(N2CCCCC2)nc(N)c2c(N)nc(SCC(=O)O)cc12 | 18.8 µM (active) | 
Oc1c(Cl)cc(Cl)c(Cl)c1Cc1c(O)c(Cl)cc(Cl)c1Cl |  | 2
O=C(Nc1nnc(S(=O)(=O)N2CCOCC2)s1)c1cccc(Br)c1 |  | -2.69
CCOC(=O)c1c(C)[nH]c2c1-c1ccccc1C(=O)C2=O | 1.19 µM (active) | 
CCS(=O)(=O)C1=NSC2=NC(=O)/C(=C\c3ccc(OS(=O)(=O)c4ccccc4)cc3)C(=N)N21 |  | 7.35
COc1cccc2cc(-c3cc(=O)oc4cc(C)c(O)cc34)oc12 |  | 0.246
N#C/C(=C(/O)Cc1cccc2ccccc12)c1nc2ccccc2s1 |  | 8.88
